The sample as a whole holds a higher share of hits than the screen did.
15-hLO-2 inh = 15-hLO-2 (ALOX15B) enzyme inhibition; O15296; purified 15hLO-2, xylenol orange hydroperoxide absorbance; Potency, µM (highest dose often 57.1 µM), actives largely listed as inhibitors; 110,000 compounds, 0.56% hits; AID 881; further: nearly all actives have a fitted effect of over 60% in size
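Screening format was qHTS against 50 nM purified 15hLO-2 in Hepes pH 7.5 with detergent. Activity follows hydroperoxide formation from 45 uM arachidonic acid, measured as 573:405 nm absorbance ratio of the ferric-xylenol orange complex.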
IMPase Li cell = cell-permeable IMPase inhibitors with lithium potentiation. CHO-M1 cells, IP1 TR-FRET (IP-One), carbachol + lithium. Potency, µM (highest dose often 59.4 µM), most hits filed as inhibitors. 210,000 compounds, 0.35% hits;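 further: IP1 builds up when IMPase is blocked and the TR-FRET signal falls; nearly all actives have a fitted effect of over 50% in size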
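Readout is a homogeneous TR-FRET IP1 immunoassay (Ex 320, Em 665 and 620), where raised cytosolic IP1 lowers signal. Cells were CHO-M1 treated 30 min at 37C with test compounds plus a little lithium; AC50 values came from Hill-equation fitting.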
PNC inhibitor = blocks assembly of the perinucleolar compartment | PC3M PTB-GFP, PNC prevalence imaging, 16 h; stronger effect = lower value | activity change (PNC), negative = inhibition, % at 10 µM | AID 2417 | 140,000 compounds, 3.1% hits;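 active means readout at or below -70, meaning at least 70% loss of cells showing the perinucleolar compartment, a nuclear body marking cancer cells; inconclusive means readout between -30 and a set limit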
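Read-out is percentage of cells bearing a perinucleolar compartment, from automated 20x imaging of fixed, Hoechst-stained PC3M PTB-GFP cells. Cells were seeded 4 h, then exposed 16 h to compound (23 nl of library stock) in duplicate plates.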
IMPase inh = IMPase inhibition in cells | 120,000 tested, under 10 active | CHO-M1 cells, IP1 accumulation, HTRF TR-FRET ratio | inhibition (IP1 accumulation), % at 46.1 µM; active means well fitted curve in the direction sought with a large enough effect in the signal ratio, not every such curve was filed as active; inconclusive means small, poorly fitted or top-dose-only effect, or a change in a side signal; inactive means no such curve, though single readings can be large or run the other way; the % refers to the signal ratio;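 further: cells stimulated with carbachol in lithium chloride buffer; higher means more IMPase inhibition seen as more IP1 and lower FRET ratio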
Target sequence (P97697 whole entry, looked up): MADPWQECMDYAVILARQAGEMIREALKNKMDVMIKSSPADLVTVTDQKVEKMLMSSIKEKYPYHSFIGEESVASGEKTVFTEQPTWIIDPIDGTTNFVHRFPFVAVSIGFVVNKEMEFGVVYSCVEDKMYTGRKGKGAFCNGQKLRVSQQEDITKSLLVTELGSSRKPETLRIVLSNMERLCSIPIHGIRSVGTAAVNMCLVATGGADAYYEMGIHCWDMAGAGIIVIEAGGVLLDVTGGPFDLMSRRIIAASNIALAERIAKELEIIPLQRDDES
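Cellular IMPase inhibition is scored as a rise in cytosolic IP1, detected by competitive TR-FRET between d2-labelled IP1 and a europium anti-IP1 antibody. M1-expressing CHO cells were stimulated with carbachol for 30 min at 37C, with lithium (50 mM LiCl) present in the buffer.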
12-hLO inh = 12-hLO (ALOX12) enzyme inhibition | Potency, µM (top dose mostly 57.1 µM), most hits filed as inhibitors | P18054 | 150,000 compounds, 0.12% hits | AID 1452 | purified 12-hLO, xylenol orange hydroperoxide absorbance; further: nearly all actives have a fitted effect of over 55% in size
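Hydroperoxide output read as Fe(III)-xylenol orange absorbance, 573-to-405 nm ratio, after 30 min reaction with 40 uM arachidonic acid. Enzyme: 150 nM purified human 12hLO, 15 min compound preincubation; 25 mM Hepes pH 7.0, room temperature.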
Each line names hits and unclear results; the compound was inactive in the other large screens. Unless noted, the call rests on the fitted dose curve; in most records, active means well fitted curve in the direction sought with a large enough effect; inconclusive means small, poorly fitted or top-dose-only effect, or another doubt; inactive means no such curve, though single readings can be large; an effect the other way counts as inactive or inconclusive.

CC(=O)c1cc2c(cc1NC(=O)CN1CCN(c3cccc(C(F)(F)F)c3)CC1)OCO2	PNC inhibitor -100.0, IMPase inh inconclusive (no result: 15-hLO-2 inh)
Cc1cc2c(n1-c1ccc(Br)cc1)CC(C)(C)CC2=O	PNC inhibitor inconclusive
CCCCNC(=O)/C(C#N)=C/c1cccnc1	PNC inhibitor -105.6 (no result: 15-hLO-2 inh, IMPase inh)
CN1CCc2ccccc2[C@@H]1Cc1ccccc1NC(=O)c1sc2ccccc2c1Cl	none (no result: PNC inhibitor, IMPase inh)
Cc1c(C(=O)O)oc2ccc(S(=O)(=O)NC3CCCCCCC3)cc12	PNC inhibitor -113 (no result: 15-hLO-2 inh, IMPase inh)
O=C(O)c1ccc2cc(-c3ccc(O)c(C45CC6CC(CC(C6)C4)C5)c3)ccc2c1	15-hLO-2 inh 7.9µM, 12-hLO inh inconclusive (no result: PNC inhibitor, IMPase inh)
CC(C)CNC(=O)c1cccc(NC(=O)c2ccc(Cl)c([N+](=O)[O-])c2)c1	PNC inhibitor -89 (no result: 15-hLO-2 inh, IMPase inh)
COc1cccc(C(=O)Nc2ccc(NC(=O)c3ccc(C(C)(C)C)cc3)cc2)c1	none (no result: 15-hLO-2 inh, IMPase Li cell, PNC inhibitor, 12-hLO inh)
O=C(O)[C@@H]1CCCN1Cc1c[nH]c2ccccc12	none (no result: PNC inhibitor, IMPase inh)
Nc1nc(Cl)nc2c1ncn2[C@@H]1O[C@H](CO)[C@H](O)[C@H]1O	none (no result: 15-hLO-2 inh, PNC inhibitor, IMPase inh, 12-hLO inh)
O=C(Nc1ccccc1)N1N=C(c2cccs2)CC1c1cccs1 (stereo not given)	PNC inhibitor -102 (no result: 15-hLO-2 inh, IMPase inh)
Cc1nc2ccc(S(=O)(=O)NCC(=O)N3CCc4ccccc43)cc2s1	none
COC(=O)N1C(/C=C/c2ccc3c(c2)OCO3)=Cc2ccccc2C1CC(C)=O (stereo not given)	none (no result: 15-hLO-2 inh, PNC inhibitor, IMPase inh)
O=C(C1CC(=O)N(C2CCCC2)C1)N1CCC(Cc2ccccc2)CC1 (stereo not given)	PNC inhibitor -106
COc1ccc(/C=C2\CCn3c2nc2cc(C(=O)O)ccc2c3=O)cc1O	PNC inhibitor -96, IMPase inh inconclusive (no result: 15-hLO-2 inh)
O=C(C1CCCN(S(=O)(=O)c2cccc3cccnc23)C1)N1CCN(c2ccc(F)cc2)CC1 (stereo not given)	PNC inhibitor -81
Cc1cc(NC(=O)c2ccccc2[N+](=O)[O-])ccc1Br	none (no result: 15-hLO-2 inh, PNC inhibitor, IMPase inh, 12-hLO inh)
CCOc1ccccc1NC(=O)C(Cc1ccccc1)NS(=O)(=O)c1ccc(Br)s1 (stereo not given)	none (no result: 15-hLO-2 inh, IMPase Li cell, PNC inhibitor, 12-hLO inh)
CC(=O)N(CCN(C(C)=O)c1ccccc1)c1ccccc1	PNC inhibitor inconclusive
CCCCCCCNC1=CC(=O)CC(c2ccccc2)C1 (stereo not given)	none (no result: 15-hLO-2 inh)
COc1cc(C)nc(N2CCCC(C(=O)Nc3cccc(Cl)c3C)C2)n1 (stereo not given)	PNC inhibitor -124.4, IMPase inh inconclusive
Cn1c(=O)oc2cc(S(=O)(=O)N3CCOCC3)ccc21	none
CCOC(=O)CSc1nnc(-c2ccoc2C)n1-c1ccc(C)cc1	PNC inhibitor -100.0 (no result: 15-hLO-2 inh)
O=C(O)c1cn(-c2ccc(F)cc2)c2cc(N3CCNCC3)c(F)cc2c1=O	none (no result: PNC inhibitor, IMPase inh)
COc1ccc(C2SCCN2C(=S)Nc2cccc(Cl)c2)cc1 (stereo not given)	PNC inhibitor -102, 12-hLO inh inconclusive (no result: 15-hLO-2 inh, IMPase inh)
O=C(NCCc1c[nH]c2ccccc12)[C@H]1C[C@@H]1[C@H](NP(=O)(c1ccccc1)c1ccccc1)c1ccccc1	none (no result: PNC inhibitor, IMPase inh)
COc1ccc(CCNC(=O)Cn2cnc3c(nnn3Cc3ccccc3F)c2=O)cc1OC	PNC inhibitor -118.9 (no result: 15-hLO-2 inh)
O=C(CSc1nnc(-c2cccnc2)o1)c1cc2ccccc2oc1=O	PNC inhibitor -99
O=C(NC1(C(F)(F)F)C(=O)Nc2c1c(=O)[nH]c(=O)n2-c1ccc(F)cc1)c1ccccc1 (stereo not given)	none (no result: 15-hLO-2 inh, IMPase Li cell, PNC inhibitor, 12-hLO inh)
C/C=C/C=C/C(=O)Nc1nccs1	PNC inhibitor -116 (no result: 15-hLO-2 inh, IMPase inh)
O=C(C1=C(O)C(=O)N(CCOCCO)C1c1cccs1)c1cccs1 (stereo not given)	IMPase Li cell 7.9µM, IMPase inh inconclusive
O=C(COc1ccc(Cl)cc1)NCc1nnc(SCC(=O)Nc2ccccc2)o1	PNC inhibitor inconclusive
O=C(Nc1ncnc2sc3c(c12)CCCCC3)c1ccco1	PNC inhibitor -124.3
CC(Sc1ncc(C#N)c(N)n1)C(=O)Nc1ccccc1 (stereo not given)	PNC inhibitor -112
C=C(C)CSc1nc2sc3c(c2c(=O)n1Cc1ccccc1)CC(C)(CC)OC3 (stereo not given)	none (no result: 15-hLO-2 inh, IMPase Li cell, PNC inhibitor, 12-hLO inh)
Cc1[nH]c2ccccc2c1C1C(c2ccccc2)=NN=C(C(C)C)N1O (stereo not given)	PNC inhibitor -103 (no result: 15-hLO-2 inh)
CCCc1nc2sc3c(N4CCC(C)CC4)ncnc3c2c2c1CCCC2	none (no result: 15-hLO-2 inh, IMPase Li cell, PNC inhibitor, 12-hLO inh)
